High-throughput results: PubChem BioAssay, National Center for Advancing Translational Sciences (NCATS)
Hits are enriched below; roughly 3.3% of the tested compounds scored in any of these assays.
VACV mCherry inh: qHTS for Stage-Specific Inhibitors of Vaccinia Orthopoxvirus: mCherry Reporter Primary qHTS. 0.63% of 310,000 active. Vaccinia virus mCherry reporter infection, fluorescence. AID 720579, 2013. Potency, µM (highest dose often 36.5 µM), for inactives: at the top dose activity change, negative = inhibition, hits mostly inhibitors; calls by dose curve; tested in A549 cells; further: on the % scale 0 is the no-effect control and ±100 the full control effect; nearly all actives have a fitted effect of over 35% in size
Vaccinia Venus: qHTS for Stage-Specific Inhibitors of Vaccinia Orthopoxvirus: Venus Reporter Primary qHTS; Vaccinia virus Venus reporter expression, fluorescence; Potency, µM (titrated, usually from 36.5 µM), without a hit: at the top dose activity change, negative = inhibition, usual class: inhibitors; 0.46% of 330,000 active; AID 720580, 2013; calls by dose curve; tested in A549 cells; further: on the % scale 0 is the no-effect control and ±100 the full control effect; nearly all actives have a fitted effect of over 30% in size
HCV inh: qHTS Assay for Inhibitors of Hepatitis C Virus (HCV); Potency, µM (titrated, usually from 41.8 µM), inactives show top-dose activity change, negative = inhibition, most hits filed as inhibitors; Huh7.5.1 HCVcc-Cre infection, luciferase reporter, 44 h; 3.4% of 340,000 active; further: on the % scale 0 is the no-effect control and ±100 the full control effect
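Reporter virus HCVcc-Cre (~0.5 moi) infects cells exposed to compound; seeding density 1,000 cells/well with 4 h settling beforehand. Luminescence, 15 sec read, taken 44 h post-infection following a 15 min RT substrate incubation.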
HCV inh confirm: qHTS Assay for Inhibitors of Hepatitis C Virus (HCV): Confirmation Assay for Cherry-picked Compounds; shares compounds with HCV inh; HCVcc-Cre infectious virus cell assay, luciferase, inhibition; Potency, µM (top dose mostly 41.8 µM), for the others: at the highest dose activity, negative = inhibition, actives largely listed as inhibitors; 78% of 640 active; AID 720575, 2013; further: nearly all actives have a fitted effect of over 80% in size
HCV cytotox: qHTS Assay for Inhibitors of Hepatitis C Virus (HCV): Cytotoxicity Counterscreen for Cherry-picked Compounds | 22% of 640 active | HCV host cell line cytotoxicity counterscreen | Potency, µM (highest dose often 41.8 µM), for the others: top-dose activity change, negative = cytotoxicity, most hits filed as inhibitors | shares compounds with HCV inh;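 further: 44 h compound exposure; on the % scale 0 is the no-effect control and ±100 the full control effect; nearly all actives have a fitted effect of over 55% in size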
* = called active by the depositor; i = inactive; u = inconclusive; x = no result given; [ ] = another dose, or the depositor's remark. Unless noted, the call rests on the fitted dose curve; in most records, active means well fitted curve in the direction sought with a large enough effect; inconclusive means small, poorly fitted or top-dose-only effect, or another doubt; inactive means no such curve, though single readings can be large; an effect the other way counts as inactive or inconclusive. Potency means the concentration at half of the fitted maximal effect.

SMILES	VACV mCherry inh	Vaccinia Venus	HCV inh	HCV inh confirm	HCV cytotox
CCn1c(=O)n(CC(=O)NCC2CCCO2)c(=O)c2c3c(sc21)COC(C)(C)C3 (stereo not given)	x	x	12%	x	x
CN1CCN(S(=O)(=O)c2ccc(NC(=O)c3cccs3)cc2)CC1	x	-8%	-6%	x	x
Cn1nnnc1Sc1ncnc2scc(-c3ccc(C#N)cc3)c12	x	x	x	25µM*	25µM*
O=C(NCCCN1CCN(c2cccc(Cl)c2)CC1)Nc1ccccc1C(F)(F)F	-3%	-8%	x	x	x
COc1cc(-c2nc(-c3ccc4c(c3)-c3ccccc3S4(=O)=O)c(-c3ccccc3)[nH]2)cc(OC)c1OC	-8%[1.46 µM]	-28%	2µM*	2µM*	u
CCN(C(=O)CCc1nc(-c2ccc(C)cc2)no1)c1cc(C)ccc1C	-14%	-10%	x	x	x
Cc1cc(C)n(-c2ccc(C(=O)Nc3ccc4c(c3)OCCO4)cc2)n1	x	-27%	u	u	-29%
Cc1ccc(Cl)cc1N1CCN(CC(=O)NC2CCCc3ccccc32)CC1 (stereo not given)	-13%	u	u	x	x
Cc1cc(-c2ccnc(-n3ncc(C(=O)N(C)CC(O)c4ccccc4)c3C)n2)c(C)s1 (stereo not given)	-10%	5%	x	x	x
Cc1ccc(S(=O)(=O)CCC(=O)Nc2nnc(-c3ccco3)o2)cc1	u	u	10%	x	x
Cc1ccc(S(=O)(=O)N2CCC(C(=O)NCCC3=CCCCC3)CC2)c(C)c1	-27%	-17%	u	x	x
CCN1CCN(CCCOc2ccc(-c3ccccc3)cc2)CC1	0%	-26%	2.8µM*	14µM*	-19%
CCOC(=O)CSc1nc2ccc(NC(=O)c3ccc(Cl)cc3)cc2s1	-9%	1%	x	x	x
C/C=C1\NC(=O)[C@H](CC(N)=O)N(C)C(=O)C([C@@H](C)O)NC(=O)C(CCCc2ccc(OC)cc2)NC(=O)[C@H](C(C)C)NC(=O)/C(=C\C)NC(=O)[C@H](O)[C@@H](C[C@@H](O)CCCCCCC)NC(=O)[C@H](C)NC(=O)CN(C)C(=O)[C@H](CCC(N)=O)NC1=O (stereo not given in full)	u	u	-4%[8.37 µM]	x	x
Cn1ccnc1C(=O)Cc1ccc([N+](=O)[O-])cc1	-6%	-14%	-4%	x	x
Cc1ccc(S(=O)(=O)c2c(N)n(/N=C/c3ccco3)c3nc4ccccc4nc23)cc1C	i	-10%	u	x	x
O=c1n(Cc2ccc(Cl)cc2)c2ccccc2c2nc(-c3ccccc3)nn12	-1%	-3%	x	x	x
Cc1ccc(S(=O)(=O)N2CCOCC2)cc1C(=O)OCC(=O)c1ccc(Br)cc1	x	x	8%	x	x
O=C(COc1ccccc1)NNc1c2ccccc2nc2ccccc12	x	u	1µM*	1.6µM*	-94%
[O-][N+]12CCCc3cccc(c31)CCC2	i	0%	x	x	x
CC#CC[N+](C)(C)CCCCCCCCCCCC	x	x	5µM*	14µM*	-42%
COc1ccccc1-c1sc2ccccc2c1-c1cnc(N2CCOCC2)nc1	29%	-5%	x	x	x
Cc1ccc(S(=O)(=O)NCC2CCC(C(=O)NCCc3ccccc3)CC2)cc1 (stereo not given)	-5%	-5%	x	x	x
CCOC(=O)c1ccccc1NC(=O)Cn1ncc2c1-c1ccccc1OC2	-3%	-11%	x	x	x
O=C1c2ccccc2S(=O)(=O)c2cc(N3CCC4(CC3)OCCO4)ccc21	i	-22%	-13%	x	x
SMILES	VACV mCherry inh	Vaccinia Venus	HCV inh	HCV inh confirm	HCV cytotox
CCOc1ccccc1Nc1ccnc2cc(Cl)ccc12	i	u	u	x	x
Cc1ccc(OCC(=O)Nc2cccc(-c3nc4ccccc4s3)c2)cc1	-1%	-5%	x	x	x
COc1ccc(C(=O)NCCN2Cc3cc(C)ccc3OC(C)C2)c(OC)n1 (stereo not given)	-1%	2%	x	x	x
Cc1ccc(NNC(=O)c2ccno2)cc1C	-7%	-25%	u	x	x
COc1ccc2c(c1)sc(N)[n+]2Cc1cc(C)cc2cccnc12	u	u	8.9µM*	16µM*	u
CNc1nc(N2CCc3ccccc32)ncc1F	-10%	-7%	3.2µM*	20µM*	u
Cc1cccc(Cn2c(NCCO)nc3c2c(=O)n(C)c(=O)n3C)c1	u	u	1.8µM*	4µM*	2.5µM*
CCCn1c(N)c(C(=O)COc2ccc(Br)cc2F)c(=O)n(C)c1=O	x	x	u	22µM*	-21%
C/C(CC1CC2=C(CC1(C)C)C(C)(C)CCC2)=N\NC(N)=S (stereo not given)	-14%	u	5.6µM*	14µM*	u
Clc1cccc[n+]1CCc1ccccc1	-12%	-8%	x	x	x
C=C(C)Cc1c(C)c(C#N)c2nc3ccccc3n2c1N1CCCCC1	x	x	u	14µM*	43%
CCOc1ccc(C(C)=O)cc1COc1ccc(-n2cnnn2)cc1	x	2%	2.8µM*	0.31µM*	-22%
CCCC(=O)NNC(=O)CCC(=O)NCc1ccccc1	x	x	-4%	x	x
Cc1noc(/C=C/c2ccccc2F)c1S(=O)(=O)N1CCC(C(=O)N2CCN(C)CC2)CC1	x	x	4µM*	22µM*	u
COc1ccc(-c2cn3nc(N4CCCC(C(=O)Nc5cc(C)ccc5C)C4)sc3n2)cc1 (stereo not given)	-10%	-16%	x	x	x
O=C(CSc1n[nH]c(-c2ccccc2)n1)Nc1ncccn1	-20%	-1%	1%	x	x
COc1ccc(CCNC(=O)c2cc(S(=O)(=O)N3CCCC3)cn2C)cc1OC	36%	0%	u	x	x
COc1cc(CSc2nnnn2-c2ccc(C)cc2)cc(OC)c1OC	-18%	-30%	u	1.8µM*	-94%
CCCCC(=O)Nc1ccc(NC(=O)c2ccc3c(c2)OCO3)cc1OC	x	x	2.5µM*	u	18%
CCOC(=O)C1(Cc2ccccc2C(F)(F)F)CCN(C2CCN(C(C)C)CC2)CC1	x	x	3.2µM*	11µM*	-24%
O=C(OCC(=O)N1CCc2ccccc2C1)c1ccc(O)cc1	x	x	-2%	x	x
COCC(=O)Nc1cc(C(=O)N2CCN(C)C(c3ccccc3)C2)c2c(c1)nc(-c1ccncc1)n2C (stereo not given)	i	-19%	x	x	x
CCOC(=O)C1CCCN(S(=O)(=O)c2ccc(S(=O)(=O)N(CC)CC)cc2)C1 (stereo not given)	i	-25%	0.89µM*	0.7µM*	1.8µM*
CC(C)N(Cc1nccn1C)C(=O)CC1C(=O)NCCN1Cc1ccc(F)c(F)c1 (stereo not given)	x	x	10%	x	x
Cc1c(-c2ccc(Cl)cc2Cl)nc2ccccc2c1C(=O)NCCN1CCOCC1	-8%	-11%	2%	x	x
Cc1ccc(C(=O)/C=C/c2ccc(F)cc2)o1	-19%	u	-11%	x	x
CCCOc1ccc(CSCCNC(=S)Nc2ccccc2)cc1	i	-23%	u	x	x
CC1CN(C)C(C)CC1OC(=O)C(c1ccccc1)c1ccccc1 (stereo not given)	x	x	u	25µM*	-22%
O=C(COC(=O)C1CC2CCCC(C1)C2=O)Nc1ccc(Cl)cn1 (stereo not given)	x	x	10%	x	x
